Measured values as given in the supplement of paper PMC11417369.
In all, about 25,000 sequences were measured (“ln(normalized median fluorescence intensity)”: median about 7.1, highest 2% from about 10 on). The sample as a whole holds a higher share of the highest values than the screen did.

system: PfSIP2 AP2 domain 1 (GST-tagged); assay: gcPBM binding intensity (ln(normalized median fluorescence intensity)); higher = stronger DNA binding
Outline: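 Alexa488 anti-GST antibody, scanned at 488 nm, detected GST-tagged P. falciparum DNA-binding domains that had been expressed in E. coli and incubated for 1 h on an Agilent 4 × 180k array. The array carried primer-extended double-stranded 36-bp intergenic genomic probes and negative controls. Binding intensity is the highest Masliner-normalised natural-log median intensity across replicate spots of either orientation of each probe.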

Row | Sequence | gcPBM binding intensity (ln)
1 | TTCATTTTATTTTAAGTGCATATTTTTATTTTTTTG | 8.27
2 | TAGAATAAGATAGATATACACACCATTATAAATATA [CACACA_site2500] | 6.78
3 | ACTTGTTTTCAATGTAAAATACAATTTTCATTTATT [CACACA_negctrl_site435] | 7.08
4 | TGCATAATTAAAAATGGTACACTGTATTTATAATAT [XGTACX_site1575] | 7.13
5 | AAAAAAAGAATGTGAACACACACATTGAATATAATT [CACACA_site8341] | 6.79
6 | AAATGAATATTCATAGTGCAATATATAAATGAAAAT | 7.94
7 | TATATTGCAAAAAGTACACACATAAATAAATACATA [CACACA_site6589] | 7.23
8 | AAAAGTATATATTCAGTGCATAGTCTTTAAATATAA [GTGCAC_site9522] | 8.15
9 | TAAAAATAATATTAATGTACATTACATATTAATATA [XGTACX_site1019] | 6.83
10 | AATAATAAAGTGAACACACACATATAATATATATAT [CACACA_site4143] | 8.41
11 | ATATAAAATCAACAAAAAAAAAAAATATATATATAT [XGTACX_negctrl_site251] | 9.03
12 | ATATATCATGCCAAGGGTACAAATGTGTAGTTGAAA [XGTACX_site2820] | 7.16
13 | TATATCTTAATATTTACACACATGCGCACCCATAAA [CACACA_site5349] | 12
14 | TAAATTTTTAAATACACACATACACCCATACAGACA [CACACA_site548] | 7.51
15 | AAAAAAAAAAATATATTATTTTACTTGTTTATTTTA [CACACA_negctrl_site1447] | 6.68
16 | AATATATGTAAATGGACACACACATATATATATATA [CACACA_site9220] | 9.61
17 | AATATATTTATGCTCATGCACTTTTTTTTTTTTTTT [GTGCAC_site9654] | 8.89
18 | ATGAGTGCACAAATATATATATATATATATATATAT [CACACA_negctrl_site404] | 11.6
19 | TAATACCATTGTCATGCATGCACATTATTACTCTAA [TGCATGCA_site160] | 7.38
20 | TATGTGTGCAAAAACTGTACACATTAAAGGTATATA [XGTACX_site7627] | 7.54
21 | TTTTTTTTTTTTTTTGTGCACAATATAATTTTTAAT [GTGCAC_site9747] | 8.64
22 | TTATATAAAGAATGTACACACAGAAATGCACAGACA [CACACA_site5288] | 8.26

Row | Sequence | gcPBM binding intensity (ln)
23 | TGTGCGGAAATAAGTGCACACATAGATATATGTATT [CACACA_site9227] | 10.8
24 | TATATAACATATAACACACATACTTAGTATTACATA [CACACA_site3099] | 7
25 | ATATATATATATATAGTGCACATTTATATAATTATT | 10.6
26 | CGGCTATTTCTATATACATGCATTTAAAAAAAAAAT [TGCATGCA_site354] | 7.27
27 | TATTTTTAACAGTGCACACATAACTTAATTATATGT [CACACA_site2194] | 10.6
28 | TATGTTTTATATAAGATGCACTTTTGTTATGCTTCA | 8.55
29 | AATGAAAAATGTATCGTTAAAGGGTATCTTAAGGAT [XGTACX_negctrl_site222] | 6.84
30 | AAAAAATTATAAAAGTGTACATATATATATATATAT [XGTACX_site154] | 9.3
31 | TTTCTATATAGATTTGCACACATAAAAATGCTTATA [CACACA_site2390] | 7.18
32 | CATTTTTTGCTTTCAACACACATACAATATAAATAA [CACACA_site7858] | 7.27
33 | TTCTTGTTCCTGAAAGTGCATATAACAAAAATAACA [GTGCAC_site9635] | 9.52
34 | ATATATATATTTTATGCATGTTCATTTTCTATATTT [TGCATGCA_site442] | 8.1
35 | GCTATTTATTTATATTGTACTTTTTTTTTTTTTTTT [XGTACX_site3624] | 7.67
36 | AAGAAAATATAAAATGCACACTATAAATTGTATATA [CACACA_site7928] | 7.84
37 | GATGAGGACAAACACACACACATAAGTTGATACATA [CACACA_site3424] | 7.27
38 | ACATATGAATATAATACACACTTGTATTATTAATAT [CACACA_site8546] | 6.85
39 | AAAATTTATAGTATGGTGCATAAAAATATATATATA | 10.3
40 | TATATATTATGACCACCACACACCTATACACATAAC [CACACA_site8773] | 7.3
41 | TTTTTTTTCAATGGTTGTACAAAGTAAAACAACAAA [XGTACX_site1582] | 7.2
42 | TATTAATATTTACACACATGCGCACACATAAATAAA [TGCATGCA_site609] | 9.31
43 | GTATATAATATTAGTGCACACACAAAAATGTACTAA [CACACA_site8112] | 10.9
44 | TGCACAAAATTATGCACACACCTAAAATTAATTTTT [CACACA_site5596] | 8.28

Row | Sequence | gcPBM binding intensity (ln)
45 | TTTTAAGGTGTGAAGGTGCAAAAAGGTAAATAGGAA | 10.8
46 | TTACGAATTACATATTGTACATATGCACAATTTTAA [XGTACX_site6802] | 7.4
47 | ATTCACAAATATATGGTGCATAATATATATATATAT [GTGCAC_site9674] | 10.6
48 | TTTTCATATTATAGTGCACACAAAAATATATATATG [CACACA_site8929] | 10.8
49 | ATCATATTTATGTTGGTGCATTATGCATGGATTTTA [GTGCAC_site9795] | 9.92
50 | CTATTTCAATTTAGTGCACACATTTTAATTTATAAG [CACACA_site2040] | 10.5
51 | ATATATATTAATAGTTGTACTATTATAATATTACAA [XGTACX_site1213] | 7
52 | TGAGTATATATAAATACACACCAAATGTTAATATAT [CACACA_site5022] | 6.8
53 | AAAAATTAACAAAAGGTGCAAACAAATAGTGGTTTT [GTGCAC_site9998] | 10.8
54 | CAATTATTGTAATGCATGCACTGAATATAAAAAGAA | 9.18
55 | TGGCTTATTCAGAAATGTACACATATAAATATATAT [XGTACX_site3765] | 7.11
56 | CGCGCACCCAGACACACACACACACCGATATATATA [CACACA_site8687] | 10.6
57 | AATAAATAAATAAATAAATATATATATATATATATA [GTGCAC_negctrl_site224] | 9.48
58 | AAATAGTTGTTATGGGTGCAAACCACATATATATAA [GTGCAC_site9428] | 11
59 | ATCATATTTTTATGTGTGCACTTTTTTTTTTTTTTT [GTGCAC_site9555] | 10.8
60 | AAAAAAACAACATGCACACGCACACCCAAAAAAAGC [CACACA_site72] | 7.96
61 | TTCTCCTAATAGTTAGTGCACTACATAACTAAGAAA | 10.8
62 | TTTATTTTATCATTTGCACACGCACGCCCACATAAA [CACACA_site353] | 7.85
63 | GTATATGAATAATATTTTATGGTAATTTTTTTTTTT [XGTACX_negctrl_site512] | 6.91
64 | AAAATTTCAATAAATACACACATATATATATATATT [CACACA_site1685] | 7.07
65 | ATTATATATATTTATGCACACAAAATATATTATATA [CACACA_site9244] | 7.56
66 | TGTTTTGTTGTGTATTGTACTAATATAAATATATAA [XGTACX_site1852] | 7.41
